Screens (PubChem BioAssay)
The list is not random: actives were taken first. Their share in the collection is about 13%.
Lamin A splicing – qHTS Assay for Modulators of Lamin A Splicing | AID 1487, 2009 | actives 0.01% (n = 200,000) | Potency, µM (doses to about 46.1 µM), actives largely listed as inhibitors | HeLa LMNA splicing GFP/RFP minigene ratio, 48 h; active means well fitted inhibition curve with a large enough effect in the signal ratio, with a control signal flat, not every such curve was filed as active; inconclusive means small, poorly fitted or top-dose-only effect, or effect the other way, or a change in a side signal; the % refers to the signal ratio
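S3 HeLa cells stably expressing lamin A-EGFP splicing minigene plus DsRed2, 600 cells/well, 48 h compound exposure at 37C. Laser-scanning cytometry; analysed as GFP (500-530 nm)/RFP (575-640 nm) total intensity ratio; 0.5% DMSO vehicle.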
miR-21 reporter – qHTS Assay for Modulators of miRNAs and/orActivators of miR-21 | HeLa miR-21 FLuc reporter, luciferase, 48 h | Potency, µM (top dose mostly 38.3 µM), most hits filed as activators | 340,000 tested, under 10 active | AID 2288, 2010;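 further: miR-21 action dims this reporter so a rising signal means less miR-21 action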
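Luminescence from a firefly luciferase reporter carrying a miR-21 binding site downstream, stably expressed under a CMV promoter in HeLa cells that make miR-21 endogenously, reports miRNA modulation after 48 h compound exposure up to approximately 40uM final.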
G9a inh – qHTS Assay for Inhibitors of Histone Lysine Methyltransferase G9a | G9a H3K9 monomethylation, AlphaScreen, 2 h | Histone-lysine N-methyltransferase EHMT2 (Homo sapiens), Q96KQ7 | actives 8.8% (n = 350,000) | AID 504332, 2011 | Potency, µM (doses to about 102 µM), hits mostly inhibitors; further: nearly all actives have a fitted effect of over 75% in size
Target sequence (Q96KQ7 913-1193 limits assumed): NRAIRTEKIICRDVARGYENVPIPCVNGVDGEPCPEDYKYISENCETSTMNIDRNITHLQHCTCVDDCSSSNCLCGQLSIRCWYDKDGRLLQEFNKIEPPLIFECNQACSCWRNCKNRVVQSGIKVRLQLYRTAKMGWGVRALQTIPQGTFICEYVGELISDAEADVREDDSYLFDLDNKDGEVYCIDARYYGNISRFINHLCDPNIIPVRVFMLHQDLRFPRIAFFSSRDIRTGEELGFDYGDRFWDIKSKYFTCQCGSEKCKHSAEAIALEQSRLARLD
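AlphaScreen read-out: biotin-H3K9 peptide (500 nM) methylation by 20 nM enzyme with 20 uM SAM, 2 h at room temperature after 15 min compound preincubation; anti-monomethyl H3K9 antibody plus donor/acceptor beads, 10 min dark.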
JMJD2E inh – qHTS Assay for Inhibitors of Human Jumonji Domain Containing 2E (JMJD2E); Lysine-specific demethylase 4E (Homo sapiens), B2RXH2; JMJD2E catalytic domain, FDH-coupled NADH fluorescence (FDH is formaldehyde dehydrogenase); Potency, µM (highest dose often 57.1 µM), actives largely listed as inhibitors; actives 1.6% (n = 230,000); AID 2147, 2009; active means well fitted inhibition curve with a large enough effect, not every such curve was filed as active; inconclusive means small, poorly fitted or top-dose-only effect, or another doubt; inactive means no such curve, though single readings can be large or run the other way; further: nearly all actives have a fitted effect of over 50% in size
Target sequence (B2RXH2 1-337 limits assumed): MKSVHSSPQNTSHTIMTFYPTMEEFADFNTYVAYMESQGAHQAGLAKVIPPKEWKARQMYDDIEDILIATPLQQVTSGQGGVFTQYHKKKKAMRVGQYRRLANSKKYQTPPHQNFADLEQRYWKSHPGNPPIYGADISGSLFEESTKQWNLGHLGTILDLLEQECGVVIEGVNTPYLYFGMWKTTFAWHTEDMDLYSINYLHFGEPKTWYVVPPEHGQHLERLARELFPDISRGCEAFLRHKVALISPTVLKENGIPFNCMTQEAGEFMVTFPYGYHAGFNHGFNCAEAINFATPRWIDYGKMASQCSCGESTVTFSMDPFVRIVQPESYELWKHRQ
Sfp inh – qHTS Assay for Inhibitors of Bacillus subtilis Sfp phosphopantetheinyl transferase (PPTase); 4'-phosphopantetheinyl transferase ffp (Bacillus subtilis), Q9F4F7; Biochemical Sfp PPTase activity, qHTS; Potency, µM, most hits filed as inhibitors; actives 3.5% (n = 310,000);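 further: the enzyme is Sfp with the accession as filed and its product quenches rhodamine fluorescence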
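Fluorescence-quenching assay: 15 nM Sfp-PPTase preincubated 15 min at room temperature with compound, then 5 uM rhodamine-CoA and 12.5 uM BHQ-2-labelled YbbR peptide added. Fluorescence (ex 525/em 598 nm) read at start and after 30 min; difference gives rate.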
ALDH1A1 block – qHTS Assay for Inhibitors of Aldehyde Dehydrogenase 1 (ALDH1A1); Purified ALDH1A1, NADH fluorescence, propionaldehyde substrate; Aldehyde dehydrogenase 1A1 (Homo sapiens), P00352; Potency, µM (titrated, usually from 75.3 µM), hits mostly inhibitors; actives 7.3% (n = 220,000); AID 1030, 2008; active means well fitted inhibition curve with a large enough effect, not every such curve was filed as active; inconclusive means small, poorly fitted or top-dose-only effect, or another doubt; inactive means no such curve, though single readings can be large or run the other way
Each line names hits and unclear results; the compound was inactive in the other large screens. Unless noted, the call rests on the fitted dose curve; in most records, active means well fitted curve in the direction sought with a large enough effect; inconclusive means small, poorly fitted or top-dose-only effect, or another doubt; inactive means no such curve, though single readings can be large; an effect the other way counts as inactive or inconclusive.

CCOC(=O)c1sc(NC(=O)c2c(C)nn(Cc3ccccc3)c2C)cc1C	Lamin A splicing inconclusive, G9a inh 50µM, JMJD2E inh inconclusive, ALDH1A1 block inconclusive
CCOc1ccccc1NC(=O)N(Cc1ccc(C)o1)C1CCN(C(C)=O)CC1	none (no result: JMJD2E inh, Sfp inh, ALDH1A1 block)
COc1ccccc1OCC(=O)Nc1oc(-c2ccccc2)c(-c2ccccc2)c1C#N	Lamin A splicing inconclusive, JMJD2E inh inconclusive
CO/N=C1/c2cc(OC)ccc2O[C@@H](c2cccc(OC)c2)[C@H]1O	ALDH1A1 block inconclusive (no result: Lamin A splicing, miR-21 reporter, G9a inh, JMJD2E inh)
Cc1cccc(NC(=O)CCS(=O)(=O)c2cc(Br)cc3c2N(C(=O)C2CC2)CC3)c1	none (no result: Lamin A splicing, JMJD2E inh, Sfp inh, ALDH1A1 block)
Cc1cc(OCCCCNC(C)C)cc(C(C)C)c1	G9a inh 28.2µM, JMJD2E inh inconclusive
CCn1c(CSCc2ccc(C)cc2)nnc1SCC(=O)N1CCN(c2ccccc2)CC1	Lamin A splicing inconclusive, G9a inh inconclusive, ALDH1A1 block inconclusive
C/C(CC(=O)N1CCN(C=O)CC1)=N\NC(=O)c1ccc(Cl)cc1	ALDH1A1 block inconclusive (no result: Lamin A splicing)
COc1ccc2[nH]c(C)c(C(=O)CN3CCN(C(=O)c4ccco4)CC3)c2c1	G9a inh 50.1µM
Oc1ccc(-c2csc(Nc3ccccn3)n2)c(O)c1	G9a inh 45µM, Sfp inh inconclusive (no result: Lamin A splicing, JMJD2E inh, ALDH1A1 block)
CN(C)c1ccc(/C=C/C(=O)c2cccnc2)cc1	none (no result: Lamin A splicing, ALDH1A1 block)
Cc1cccnc1Nc1nc(-c2ccc(O)cc2O)cs1	Lamin A splicing inconclusive, G9a inh 6.3µM, Sfp inh 45µM, ALDH1A1 block inconclusive
Cc1nc(-c2ccc(Br)cc2)ccc1C(=O)O	miR-21 reporter inconclusive
Fc1ccc(NC(=S)Nc2cccnc2)cc1Cl	Lamin A splicing inconclusive, JMJD2E inh inconclusive, Sfp inh 28.2µM, ALDH1A1 block 28.2µM (no result: G9a inh)
CC(CCc1ccco1)NC(=O)Cn1ncc2c1-c1ccccc1OC2 (stereo not given)	G9a inh inconclusive, Sfp inh 50.1µM, ALDH1A1 block 17.8µM
O=C(CCCN1C(=O)c2ccccc2C1=O)Nc1ccccn1	none
Cc1ccc(C)c(N(C(=O)c2csnn2)C(C(=O)NC2CCCCC2)c2cccnc2)c1 (stereo not given)	none (no result: Lamin A splicing, JMJD2E inh, ALDH1A1 block)
NC(=S)N/N=C/c1coc2c(ccc3ccccc32)c1=O	Lamin A splicing inconclusive, ALDH1A1 block 2.24µM
O=C(NCc1cccs1)c1cccnc1SCCS(=O)(=O)c1ccc(C(F)(F)F)cn1	Lamin A splicing inconclusive, G9a inh 16µM, ALDH1A1 block inconclusive
CSc1ccccc1NC(=S)NC1CCCCC1	none
Cc1cccc(NC(=O)c2c(C)oc3ncn(CC(C)C)c(=O)c23)n1	none (no result: JMJD2E inh, Sfp inh, ALDH1A1 block)
Cc1cccnc1Nc1nc(-c2ccccc2)cs1	G9a inh 40µM, Sfp inh 50µM (no result: Lamin A splicing, JMJD2E inh, ALDH1A1 block)
CC1(C)S[C@@H]2[C@H](NC(=O)Cc3ccccc3)C(=O)N2[C@@H]1C(=O)O	none (no result: miR-21 reporter, JMJD2E inh)
CCNC(=S)NNc1ccccc1	Sfp inh 35µM (no result: Lamin A splicing, G9a inh, ALDH1A1 block)
CCC(C)NC(=O)c1ccc2c(=O)n3c(nc2c1)CCCCC3 (stereo not given)	G9a inh inconclusive (no result: Lamin A splicing, JMJD2E inh, Sfp inh, ALDH1A1 block)
COc1ccccc1N1CCN(C(=O)c2cc(-c3cccc(Cl)c3)on2)CC1	Lamin A splicing inconclusive, G9a inh inconclusive, ALDH1A1 block 20µM
CCOC(=O)NC(=O)C(/C=N/c1sccc1C(=O)OC)=C(\C)O	JMJD2E inh inconclusive, ALDH1A1 block inconclusive
Cc1ccc2nc(/N=C(\N)NC(=O)NC3CCCCC3)nc(C)c2c1	Sfp inh 45µM (no result: Lamin A splicing, ALDH1A1 block)
CCN(CC)c1ccc(NC(=O)Nc2cccc(C(C)=O)c2)cc1	G9a inh 1.78µM, ALDH1A1 block inconclusive
CN1CCN(S(=O)(=O)c2ccc(NC(=S)NC(=O)C(C)(C)C)cc2)CC1	G9a inh 56.2µM, ALDH1A1 block 31.6µM
CC1=CC(C)(C)Nc2ccc(OC(=O)CN3C(=O)c4cccc5cccc(c45)C3=O)cc21	Lamin A splicing inconclusive, G9a inh 8.91µM, JMJD2E inh 12.6µM, Sfp inh 39.8µM, ALDH1A1 block 11.2µM
c1coc(CSc2ncnc3c2oc2ccccc23)c1	Sfp inh 56µM (no result: Lamin A splicing, ALDH1A1 block)
